Records with an inconclusive call do not appear. The source made the active and inactive calls. Calls follow the shape of the dose curve; as a rule, active = well fitted activation curve with a large enough effect in the main read-out, with a control signal flat (not every such curve was filed as active); inconclusive = small, poorly fitted or top-dose-only effect, or effect the other way, or a change in a side signal; inactive = flat fitted curve, though single readings scatter.
molecular target: 3',5'-cyclic-AMP phosphodiesterase 4B (Homo sapiens) (UniProt Q07343); experiment: qHTS Assay for Inhibitors of PDE-IV (AID 607); conditions: HEK293 ACTOne CNG channel cells, membrane potential fluorescence; series mostly up to 22.9 µM
Sequence (Q07343 whole entry, looked up): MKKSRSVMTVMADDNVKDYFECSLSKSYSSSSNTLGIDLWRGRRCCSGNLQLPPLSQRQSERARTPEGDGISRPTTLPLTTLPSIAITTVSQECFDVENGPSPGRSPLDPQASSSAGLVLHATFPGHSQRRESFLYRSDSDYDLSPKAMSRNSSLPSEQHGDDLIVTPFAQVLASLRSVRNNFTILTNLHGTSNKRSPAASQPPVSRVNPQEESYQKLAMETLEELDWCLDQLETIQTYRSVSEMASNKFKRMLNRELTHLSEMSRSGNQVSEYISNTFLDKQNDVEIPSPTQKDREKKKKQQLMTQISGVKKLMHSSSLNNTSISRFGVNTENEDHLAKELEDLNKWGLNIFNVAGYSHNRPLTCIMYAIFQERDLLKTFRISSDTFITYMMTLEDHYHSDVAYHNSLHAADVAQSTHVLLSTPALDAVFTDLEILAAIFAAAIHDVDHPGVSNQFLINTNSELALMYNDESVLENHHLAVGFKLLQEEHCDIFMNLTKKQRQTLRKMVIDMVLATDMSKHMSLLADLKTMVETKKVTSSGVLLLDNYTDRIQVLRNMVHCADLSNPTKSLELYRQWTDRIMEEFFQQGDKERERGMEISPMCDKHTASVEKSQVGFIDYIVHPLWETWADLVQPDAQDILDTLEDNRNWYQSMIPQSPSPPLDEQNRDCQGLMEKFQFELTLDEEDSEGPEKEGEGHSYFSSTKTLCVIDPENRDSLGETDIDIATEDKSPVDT
Summary of the method: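 The readout is membrane depolarisation from a cAMP-sensing CNG channel, detected with a potential dye at ex 535/em 590. Cells were HEK293-derived (endogenous PDE-IV) at 1000 cells/well, titrated up to 22.9 uM final.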

SMILES	outcome
N#C/C(=C\c1c[nH]c2ccccc12)C(=O)c1ccc(O)c(O)c1	inactive
CN=c1nc(-c2ccccc2)n(-c2ccccc2)s1	inactive
COc1cc(OC)c(/C=C2/C(=O)Nc3ccccc32)c(OC)c1	inactive
O=c1[nH]c2cc([N+](=O)[O-])c([N+](=O)[O-])cc2[nH]c1=O	inactive
CC(C)(C=O)Cc1cc(C(C)(C)C)c(O)c(C(C)(C)C)c1	inactive
C[N+](C)(CCCCCC[N+](C)(C)CCCN1C(=O)c2cccc3cccc(c23)C1=O)CCCN1C(=O)c2cccc3cccc(c23)C1=O	inactive
COC1=C(OC)C(=O)c2ccccc2C1=O	inactive
Ic1ccc(N2CCN(Cc3c[nH]c4ncccc34)CC2)cc1	inactive
O=C(O)Cc1ccc(-c2ccccc2)cc1	inactive
Cc1c(N)c(=O)n(-c2ccccc2)n1C	inactive
CN1CCc2ccccc2Cc2[nH]c3ccccc3c2CC1	inactive
Clc1ccc(N2CCN(Cc3c[nH]c4ncccc34)CC2)cc1	inactive
Cc1c(Nc2ncccc2C(=O)O)cccc1C(F)(F)F	inactive
COc1ccccc1N1CCN(CCN(C(=O)c2ccc(I)cc2)c2ccccn2)CC1	inactive
NO	inactive
O=C(Nc1ccccc1)c1cc([N+](=O)[O-])ccc1Cl	inactive
CCCSc1ccc2nc(NC(=O)OC)[nH]c2c1	inactive
CCCN(CC1CC1)c1nc(C)nc(Nc2c(Cl)cc(Cl)cc2Cl)c1Cl	inactive
Nc1cc(-c2ccncc2)c[nH]c1=O	inactive
O=C(O)c1cc(=O)c2ccccc2[nH]1	inactive
CN(C)C(N)=NCCC[C@H](N)C(=O)O	inactive
O=c1[nH]c2cc(C(F)(F)F)ccc2n1-c1cc(C(F)(F)F)ccc1O	inactive
Cc1ccc(O)c(N=Nc2ccccc2)n1	inactive
NC[C@@H]1O[C@H](C23CC4CC(CC(C4)C2)C3)Cc2c1ccc(O)c2O	inactive
O=C(O)CC[C@@H](C(=O)O)N1C(=O)c2ccccc2C1=O	inactive
O=c1[nH]c2cc(Cl)c(Cl)cc2[nH]c1=O	inactive
O=Nc1ccc2oc(=O)ccc2c1	inactive
CN1CCc2cc(NC(=O)Nc3cccnc3)ccc21	inactive
NCCCS(=O)(=O)O	inactive
NCCCCC(=O)O	inactive

— PubChem BioAssay (NCATS)
